# Out of some 310,000 compounds screened, about 14,000 (4.5%) showed an effect of 50% or more. Effects have a minus sign here. This is one part of a sample in which strong results are shown more often than they occur.
# Target: human ether-à-go-go-related gene (hERG) potassium channel (human, UniProt Q12809)
# Test: primary screen, population patch clamp on CHO cells stably expressing hERG; higher = less effect of the substance
# 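Further: peak tail current of the secondary pulse compared with the same well before compound.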
# human ether-à-go-go-related gene (hERG) potassium channel, sequence (Q12809 whole entry, looked up): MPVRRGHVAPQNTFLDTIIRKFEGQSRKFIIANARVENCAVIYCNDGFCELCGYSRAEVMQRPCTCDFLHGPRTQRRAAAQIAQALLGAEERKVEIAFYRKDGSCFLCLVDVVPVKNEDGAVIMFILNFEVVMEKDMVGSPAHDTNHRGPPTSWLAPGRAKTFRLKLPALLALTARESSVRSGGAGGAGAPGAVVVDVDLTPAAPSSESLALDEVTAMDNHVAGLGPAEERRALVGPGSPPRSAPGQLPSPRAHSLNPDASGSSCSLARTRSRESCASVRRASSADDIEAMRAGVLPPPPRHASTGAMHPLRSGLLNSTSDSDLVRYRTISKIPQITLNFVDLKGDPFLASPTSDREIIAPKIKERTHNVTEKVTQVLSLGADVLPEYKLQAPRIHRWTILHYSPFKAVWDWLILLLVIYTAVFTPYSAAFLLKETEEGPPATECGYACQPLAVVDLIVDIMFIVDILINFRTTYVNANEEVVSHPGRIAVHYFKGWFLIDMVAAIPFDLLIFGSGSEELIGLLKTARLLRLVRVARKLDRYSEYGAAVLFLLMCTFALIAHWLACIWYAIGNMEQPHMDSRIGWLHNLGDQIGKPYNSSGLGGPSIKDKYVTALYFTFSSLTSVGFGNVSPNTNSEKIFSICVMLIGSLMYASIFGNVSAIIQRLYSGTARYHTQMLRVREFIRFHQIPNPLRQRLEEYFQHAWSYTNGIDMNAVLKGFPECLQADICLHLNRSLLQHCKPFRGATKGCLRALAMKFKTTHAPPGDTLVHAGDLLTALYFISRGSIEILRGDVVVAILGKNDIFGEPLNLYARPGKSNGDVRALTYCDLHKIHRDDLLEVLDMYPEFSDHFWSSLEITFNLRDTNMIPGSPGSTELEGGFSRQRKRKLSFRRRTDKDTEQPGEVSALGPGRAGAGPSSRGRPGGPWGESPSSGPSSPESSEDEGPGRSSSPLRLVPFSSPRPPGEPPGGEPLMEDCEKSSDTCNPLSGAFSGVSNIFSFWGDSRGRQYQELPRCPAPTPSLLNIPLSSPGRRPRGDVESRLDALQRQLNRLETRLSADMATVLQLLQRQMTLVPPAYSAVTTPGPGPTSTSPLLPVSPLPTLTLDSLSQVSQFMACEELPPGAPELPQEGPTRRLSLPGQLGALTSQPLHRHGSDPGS
row,Structure (SMILES),"hERG current change (%, negative = inhibition) at 10uM [%]"
1,Cl.Fc1ccc2c(c1)nnn2C1CCN(Cc2nnnn2CCc2ccccc2)CC1,-61.3
2,O=C(CNC(=O)c1ccco1)N/N=C/c1cccs1,14.9
3,CCOC(=O)C1CCCN(CCC(=O)Nc2ccc(Br)c(C)c2)C1.Cl (stereo not drawn),-36.1
4,Cc1ccc(S(=O)(=O)N2CCCCCC2)cc1C(=O)NCc1ccccn1,-14.8
5,COc1ccc(OC)c(S(=O)(=O)ON2C(=O)c3ccccc3C2=O)c1,6.82
6,O=C(NCCCN1CCOCC1)c1cc(Cl)ccc1OCc1ccccc1,-55.7
7,CCOc1ccc(NC(=O)Cn2nnc(C(=O)NCc3cccs3)c2N)cc1,13.8
8,COc1ccc2c(c1OC)C(=O)O[C@@H]2[C@H]1c2c(cc3c(c2OC)OCO3)CCN1C,-2.49
9,O=C(Nc1ccc(F)cc1F)N1CCN(C/C=C/c2ccccc2)CC1,-39.9
10,CC(C)SCC(=O)Nc1ncc2c(n1)-c1ccccc1CC2,7.72
11,CN(C)c1ccc(NC(=O)C2C3C=CC(C3)C2C(=O)O)cc1 (stereo not drawn),7.65
12,Cc1sc(NC(=O)c2ccco2)c(C(c2ccncc2)N2CCOCC2)c1C (stereo not drawn),-37.1
13,Cc1ccc(C)c(COc2coc(CN3CCN(C(=O)c4ccco4)CC3)cc2=O)c1,-100
14,COc1cccc(N2CCN(C(=O)CCSCc3ccccc3F)CC2)c1,-57.9
15,CCCCCCc1cc2cc(C(N)=O)c(=N)oc2cc1O,-59.8
16,CCOc1ccc(NC(=O)Cn2nnc(C(=O)NCc3ccco3)c2N)cc1,15.1
17,CCOc1cc(C(=O)Nc2ccc([N+](=O)[O-])cn2)cc(OCC)c1OCC,-29
18,O=C(COc1ccc(Nc2ccccc2)cc1)Nc1ccncc1,-30.1
19,CCCCC(=O)C1CCN(Cc2ccccc2)CC1,-34.5
20,C=CCNC(=O)CSc1n[nH]c(-c2cc(Cl)ccc2OC)n1,8.25
21,CCC(C(=O)Nc1ccc(C(=O)O)cc1NC(=O)C(CC)c1ccccc1)c1ccccc1 (stereo not drawn),9.71
22,COc1ccc(NC(=S)N2CCN(S(C)(=O)=O)CC2)cc1OC,4.68
23,O=C1C2CCCN2C(=O)N1CCN1CCN(c2ccccc2)CC1 (stereo not drawn),-8
24,Cc1nn(Cc2ccc(Cl)cc2)c(C)c1NC(=O)c1cc(-c2ccc3c(c2)OCO3)on1,-3.11

row,Structure (SMILES),"hERG current change (%, negative = inhibition) at 10uM [%]"
1,Cc1cccc(NC(=O)COc2ccccc2C(=O)NC(C)c2ccccc2)c1 (stereo not drawn),-8.56
2,COc1ccccc1C(=O)NCc1ccc(-c2nc3ccccc3s2)cc1,-11
3,Cc1ccc(NC(=O)CCN2C(=O)c3cccc4cccc(c34)C2=O)cc1,9.71
4,CCc1ccc2nc(N3CCC(C(=O)N4CCC5(CC4)OCCO5)CC3)sc2c1,-42.5
5,COc1ccc(N/C(C)=C2/C(=O)C(=O)N(CCO)C2c2ccc(Br)cc2)cc1 (stereo not drawn),-49
6,CC1=NNC(=O)C1CC(=O)N/N=C/C(Br)=C/c1ccccc1 (stereo not drawn),9.09
7,CCCN1C2CCCC1CC(NC(=O)c1ccc(Br)cc1)C2 (stereo not drawn),-66.3
8,CSc1cccc(NC(=O)c2ccccn2)c1,7.57
9,Cc1ccc(N(CCC#N)C(=O)COC(=O)c2cc(C)oc2C)cc1,-15.3
10,O=C(C(Cc1ccccc1)n1cccc1)N1CCCCC1 (stereo not drawn),2.03
11,CCN1CCN(c2cc(C)c3cc(NC(=O)c4cc(OC)cc(OC)c4)ccc3n2)CC1,-35.6
12,CC(C)(C)c1cc(NC(=O)c2ccc(OC3CCCC3)cc2)no1,14.2
13,Brc1ccc(OCc2ccccc2)c(CNCc2ccncc2)c1.Cl,-19.9
14,O=C(CS(=O)(=O)c1ccc(F)cc1)Nc1nnc(-c2cccs2)o1,13.3
15,COc1ccc(-c2noc(CCC(=O)Nc3cc(OC)ccc3OC)n2)cc1,-14.7
16,COc1ccc(NC(=O)c2cccc(Cn3cc(Br)c([N+](=O)[O-])n3)c2)c(C)c1,-72
17,COc1ccccc1CNC(=O)c1ccccc1OCc1ccc(F)cc1,-10
18,COc1ccc(NC(C)=O)cc1S(=O)(=O)NC(C)c1ccc(-n2ccnc2)cc1 (stereo not drawn),-3.74
19,O=C(NCCCn1ccnc1)/C(=C\c1ccc(Br)cc1)NC(=O)c1ccccc1F,-74.3
20,C/C=C(\C)C(=O)OC1c2c(ccc3ccc(=O)oc23)OC(C)(C)C1OC(C)=O (stereo not drawn),-72.5
21,CS(=O)(=O)Nc1ccc(N2CCN(c3ccc(C(F)(F)F)cn3)CC2)nc1,-4.03
22,Cc1cc(C)nc(-n2nc(C)cc2NC(=O)CN2CCCC2)n1,-34.1
23,CCOCCCNC(=O)c1cc(Nc2ccc(OC)cc2OC)nc2ccccc12,-7.58
24,COc1ccc(CNC(=O)CN(Cc2ccccc2Cl)C(=O)c2csnn2)cc1,-34.8
